Measurements reported in PubChem BioAssay (NCI).
Compounds without any hit were thinned out: in the full panel of roughly 83,000, 20% have a hit.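 Method: cells in 96-well plates; compound added at one concentration; 48 h incubation; percent growth measured; values under 10 scored active.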 A number with no mark means an inactive call. Activity calls are given as the source filed them.

Each compound was assayed on EKVX NSCLC (assay: NCI-60 one-dose screen, 48 h (100 = growth as untreated, 0 = no growth, -100 = all killed)). Settings: 10 µM unless noted.
For `COC(=O)c1cccc(NC2=C(Cl)C(=O)C(C)=C(C)C2=O)c1`, the growth was 92.2%.
Compound `Cn1cc(-c2nc(N)nnc2-c2c[nH]c3ccc(Br)cc23)c2cc(F)ccc21` has a growth of 78.5%.
With `O=C(O)c1ccc(-n2c(=O)n(-c3cccc(C(F)(F)F)c3)c(=O)c3cc(-c4ccc(F)cc4F)ccc32)cc1` the growth was 5.67% (active).
With `O=C1[C@H]2Cc3c([nH]c4ccccc34)[C@H](c3ccc(Br)cc3)N2C(=O)CN1C1CCN(CC2CCCCC2)CC1` the growth was 83.8%.
`C#Cc1nc(/C=C/CCCCCCC(=O)NO)cs1` was tested, and the growth was 89.5%.
Work on `C#CCN(C)CCCOc1ccc(NC(=O)CCCCCCCCC(=O)NO)cc1Cl` yielded a growth of 68.8%.
`NC(=O)c1ncn2c(=O)n(CCF)nnc12` showed a growth of 92.5%.
In the case of `Cc1csc(/N=C(N)/N=C(\N)c2cccc(C#N)c2)n1`, the growth is reported as 82.8%.
With `C=C(C)[C@@H]1CC[C@]2(COCCCNCCCN)CC[C@]3(C)[C@H](CC[C@@H]4[C@@]5(C)CC[C@H](O)C(C)(C)[C@@H]5CC[C@]43C)[C@@H]12` the growth was -84.2% (active).
`O=C(/C=C/c1cccc(F)c1)c1cccc(OCCCOc2cccc(C(=O)/C=C/c3cccc(F)c3)c2)c1` showed a growth of 47.2%.
Work on `Cc1ccc(C(=O)CSc2nc3ccccc3c(=O)n2C)cc1` yielded a growth of 71.5%.
Compound `Cc1ccc2c(n1)C(=O)C(Cl)=C(Nc1ccc(C#N)cc1)C2=O` has a growth of 93%.
In the case of `CC(C)(O)c1cncc(-c2ccc3ncc(C#N)c(N4CCc5cc(F)c(Cl)cc54)c3c2)c1`, the growth is reported as -10.5% (active).

The compounds below were run on SN12C renal in the same assay as above. Settings: 10 µM unless noted.
Work on `O=S(=O)(NCCCNc1nccc(-c2[nH]c(-c3ccccc3)nc2-c2ccc(F)c(O)c2)n1)c1cccc(F)c1` yielded a growth of 99.1%.
With `Cn1cc(-c2cc3ncnc(Nc4ccc(NC(=O)Nc5cc(C(C)(C)C)on5)cc4)c3s2)cn1` the growth was 18.8%.
Work on `Cn1ncc2c(C(=O)c3ccc(F)cc3)nc(C(C)(C)C)nc21` yielded a growth of 96.2%.
With `N#Cc1c(-c2cccs2)cc(-c2cnccn2)nc1SCC(=O)N/N=C/c1ccc(Cl)cc1` the growth was 104%.
With `O=C(/C=C/c1cc(Cl)ccc1Cl)Nc1ncc(Cc2ccc(Cl)cc2)s1` the growth was 9.91% (active).
Work on `CNC(=O)c1cc(N2CCc3cc(NC(=O)Nc4ccc(N5CCN(C)CC5)c(C(F)(F)F)c4)ccc32)ccn1` yielded a growth of 100%.
Work on `CCc1cc(O)ccc1Nc1cc(-c2ccc(-n3cccn3)cc2)[nH]n1` yielded a growth of 73.5%.
For `COc1ccc2[nH]cc(-c3nc(N)nnc3-c3cn(C)c4ccc(Br)cc34)c2c1`, the growth was 42.6%.
`CCCCCCCCCCCC(=O)NC(C)(C)C(=O)N1CCCC1C(=O)NC(C)(C)C(=O)NC(C)(C)C(=O)N1CCCC1C(=O)NC(C)(C)C(=O)NC(C)(C)C(=O)N1CCCC1C(=O)NC(C)C(=O)NCCC(=O)NC(C)C(=O)NC(C)(C)C(=O)NC(C)(C)C(=O)NC(C)(C)C(=O)NCCC(=O)NC(C)(C)C(=O)NC(C)(C)C(=O)NC(C)(C)C(=O)NC(C)C(=O)NCCC(=O)O` (centres undefined) was tested, and the growth was -94% (active).
`CCCc1[nH]c(-c2cc(N)ccc2Cl)c2c1C(=O)CCCC2` showed a growth of 92.1%.
With `CC1=C(C)C(=O)C(Nc2ccc(C)cc2)=C(Br)C1=O` the growth was 98.9%.
`O=S(=O)(Oc1ccc(-c2cn3ccsc3n2)cc1)c1cccc(C(F)(F)F)c1` was tested, and the growth was 104%.
In the case of `C#CCOc1cccc(/C(N)=N/C(N)=N/c2nc3ccccc3s2)c1`, the growth is reported as 66%.
In the case of `CCOC(=O)c1c(NC(=O)c2ccc(C(F)(F)F)cc2)sc2c(CN3CCN(C)CC3)c(O)ccc12`, the growth is reported as -75.7% (active).
`Cc1ccc(NC(=O)Nc2nc3ccc([N+](=O)[O-])cc3s2)cc1` was tested, and the growth was 3.41% (active).
With `CCOC(=O)c1c(NCC(=O)Nc2cccc([N+](=O)[O-])c2)sc(C(C)=O)c1C` the growth was 12.6%.
`O=C(CCCCCCNC(=O)C(O)(O)C(F)(F)F)Nc1ccc(Br)cc1` was tested, and the growth was 20.1%.
`Cc1ccccc1N1CCN(C2=C(Cl)C(=O)c3ncccc3C2=O)CC1` was tested, and the growth was 70.1%.
Compound `O=C1[C@@H]2Cc3c([nH]c4ccccc34)[C@H](c3ccc(Br)cc3)N2C(=O)CN1C1CCN(Cc2c(Cl)cccc2Cl)CC1` has a growth of 92.5%.
In the case of `Cc1ccc(CSC2=C(Cl)CN(c3ccc(Cl)cc3)C2=O)cc1`, the growth is reported as 104%.
`COC(=O)CCCNCCCn1ccc2cc(NCc3cccc(-c4ccccc4)c3C)ccc21` showed a growth of 73.4%.
